Abeta yeast res: A-beta toxicity reversal in yeast | 410,000 compounds, 0.063% hits | Potency, µM (titrated, usually from 46.1 µM), usual class: activators | AID 1347071 | yeast expressing A-beta42, growth rescue, OD600, 48 h; response scale: 0% DMSO, 100% iron-clioquinol control; further: nearly all actives have a fitted effect of over 55% in size
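Growth rescue measured by 600 nm absorbance after 48 h yeast culture at 30 C with compound. Values normalized between DMSO and an equimolar ferric chloride plus clioquinol control.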
aSyn rescue: alpha-synuclein toxicity inhibition in yeast | Yeast expressing alpha-synuclein, growth rescue, BacTiter-Glo, 24 h | Potency, µM (top dose mostly 46.1 µM), hits mostly activators | 370,000 compounds, 0.14% hits | AID 652106; further: nearly all actives have a fitted effect of over 65% in size
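Screening used galactose-induced yeast with toxic alpha-synuclein levels, exposed to compound for 24 hr at 30 deg C. Cell growth, read with BacTiter-Glo luminescence, gave the measured signal.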
TDP-43 yeast inh: inhibitors of TDP-43 toxicity in yeast. 410,000 compounds, 1.8% hits. TDP-43 expressing yeast growth rescue, BacTiter-Glo, 24 h. Potency, µM (titrated, usually from 46.1 µM), hits mostly activators; further: nearly all actives have a fitted effect of over 50% in size
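Galactose-induced TDP-43 yeast, OD600=0.02, compound pinned; 24 hr, 30 deg C; BacTiter-Glo luminescence for growth. Inhibitors of TDP-43 toxicity read as activators.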
FUS suppressor: FUS proteinopathy suppression in yeast; S. cerevisiae FUS-expressing, growth rescue, OD600, 24 h; Potency, µM (highest dose often 76.6 µM), usual class: activators; AID 1347120; 390,000 compounds, 0.24% hits; further: nearly all actives have a fitted effect of over 55% in size
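Compound concentration series was pinned onto galactose-induced FUS-expressing yeast seeded at OD 0.005. Plates sat 24hr at 30C; absorbance at 600 nm gave growth. DMSO served as background control.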
Each line names hits and unclear results; the compound was inactive in the other large screens; ! = not confirmed by another sample. Rows were chosen to be rich in hits. Some 2.1% of all compounds tested hit in one or more screens of this group. The call rests on the fitted dose curve; in most records, active means well fitted curve in the direction sought with a large enough effect; inconclusive means small, poorly fitted or top-dose-only effect, or another doubt; inactive means no such curve, though single readings can be large; an effect the other way counts as inactive or inconclusive.

Cc1ccc(CNC(=O)CCSCc2cnn(-c3ccccc3)c2-n2cccc2)cc1	TDP-43 yeast inh 20µM (no result: aSyn rescue)
CC(=O)NNC(=S)NC(=O)C(c1ccccc1)c1ccccc1	Abeta yeast res inconclusive, TDP-43 yeast inh 25µM
CC1Cc2ccccc2N1c1ncnc2nc[nH]c12 (stereo not drawn)	TDP-43 yeast inh 20µM
COc1ccc(CCNC(=O)c2ccc3c(c2)N(Cc2ccccc2F)C(=O)c2ccccc2S3(=O)=O)cc1OC	FUS suppressor 20µM (no result: aSyn rescue)
ICC[n+]1csc2ccccc21	none (no result: Abeta yeast res, TDP-43 yeast inh, FUS suppressor)
Cc1ccc(OCc2cc(C(=O)N(C)Cc3cc(C4CC4)n[nH]3)no2)cc1C	none
O=C(c1cc(-c2ccco2)nc2ccccc12)N1CCCC(C(F)(F)F)C1 (stereo not drawn)	TDP-43 yeast inh 35µM
O=C1C=C(c2n[nH]nc2-c2ccccc2)C[C@@H](c2ccc(F)cc2)C1	none
COc1ccc(/C=C/C(=O)OCC(=O)NCCCc2ccccc2)cc1OC	TDP-43 yeast inh 35µM
O=C(CSc1nnc(COc2ccc(Cl)cc2)n1Cc1ccco1)Nc1ccc2c(c1)OCO2	none (no result: Abeta yeast res, aSyn rescue, TDP-43 yeast inh)
CCSc1nccc(-c2nn(-c3ccc(C)cc3)ccc2=O)n1	none
Cc1ccc(OCC(=O)Nc2cccc(C(=O)OCc3cc(=O)n4cc(C)sc4n3)c2)cc1	none (no result: aSyn rescue)
COc1ccccc1C1CC(c2cccs2)=Nc2ccccc2S1 (stereo not drawn)	none
N#Cc1cccc(-c2csc(C(O)(c3ccccc3)C(F)(F)F)n2)c1 (stereo not drawn)	Abeta yeast res 13µM
Cc1ccc(SCC(=O)Nc2nccs2)cc1	TDP-43 yeast inh 11µM
CC(C)(O)c1cc2ccc(C#Cc3ccsc3)cc2c(=O)o1	TDP-43 yeast inh 25µM
O=C1CC(c2cccc([N+](=O)[O-])c2)c2c(ccc3ccccc23)N1 (stereo not drawn)	none
Cc1nc(N2CCCC2)ncc1C(=O)NCc1cccc(Cl)c1	TDP-43 yeast inh 14.1µM (no result: aSyn rescue)
COc1ccc2oc(C(=O)N3CCN(S(=O)(=O)c4ccc(F)cc4)CC3)c(C)c2c1	TDP-43 yeast inh inconclusive
COc1ccc(CN2C(=O)c3cccnc3C2=O)cc1S(=O)(=O)N1CC(C)CC(C)C1 (stereo not drawn)	none
CN(/N=C/c1ccc([N+](=O)[O-])o1)c1ccccc1	TDP-43 yeast inh 14µM
Cc1ccc(N2CN(CCc3ccccc3)CNC2=S)cc1	Abeta yeast res 11.2µM
Cc1ccc(-n2c(C)nc3c(cnn3-c3ccccc3Cl)c2=O)cc1C	TDP-43 yeast inh 11µM
Clc1ccc(Oc2nnnn2-c2ccccc2)cc1	TDP-43 yeast inh 11µM
CCCn1c(CCCNC(=O)c2ccccc2OC)nc2ccccc21	none (no result: aSyn rescue)
COc1cc(OC)c(NC(=O)C(C)n2nc(-c3ccc(C)c(C)c3)ccc2=O)cc1Cl (stereo not drawn)	TDP-43 yeast inh 13µM, FUS suppressor inconclusive (no result: aSyn rescue)
Cc1cccc(Nc2nc3ccccc3s2)c1C	Abeta yeast res inconclusive, TDP-43 yeast inh 11µM
Cc1c(C(=O)NCc2ccccc2)sc2nc3n(c(=O)c12)CCCCC3	TDP-43 yeast inh inconclusive (no result: aSyn rescue)
COc1cccc2c1O/C(=N\O)C(C(=O)Nc1cccc(Br)c1)C2 (stereo not drawn)	none
CCCCN(CC)C(=O)c1cc2c(=O)n3cccc(C)c3nc2s1	TDP-43 yeast inh 35.5µM
Cc1ccc(NC(=O)COc2cccc(-n3cnnn3)c2)cc1S(=O)(=O)N1CCOCC1	none
Cc1ccccc1NC(=O)CCCSc1nc2ccccc2s1	TDP-43 yeast inh 13µM (no result: FUS suppressor)
Cc1cc(C)n(-c2cc(C(C)(C)C)nc3c(-c4ccc(Cl)cc4)cnn23)n1	none
Fc1ccc(N2CCN(c3ncnc4c3nc3n4CCCC3)CC2)cc1	none (no result: aSyn rescue)
CCOc1ccc(C(=O)Nc2ccc3oc(-c4ccc5ccccc5c4)nc3c2)cc1	none (no result: aSyn rescue)
CC(C)(C)OC(=O)NCCc1nnc(SCc2ccc(Cl)cc2)o1	TDP-43 yeast inh 17.8µM, FUS suppressor inconclusive
COc1cccc(NC(C)C(=O)Nc2cc([N+](=O)[O-])ccc2Cl)c1 (stereo not drawn)	TDP-43 yeast inh 11µM
CCCNC(=O)CNC(=S)N(Cc1ccccc1F)C1CCCCC1	TDP-43 yeast inh inconclusive
Cc1ccccc1Nc1nc(N)nc(CSc2nnc(C)n2C)n1	none
Cc1c(C(=O)NCc2ccc(F)cc2)sc2nc(-c3ccccc3)cn12	none (no result: aSyn rescue)
COc1ccc(Oc2cnn(-c3ccccc3)c(=O)c2Br)cc1	TDP-43 yeast inh 13µM
COc1ccc(C(=O)N2CCC(n3nnc4cc(F)ccc43)CC2)cc1OC	none
Cc1ccc(C(=O)NCC(=O)OCC(=O)Nc2ccc3[nH]c(=O)[nH]c3c2)cc1	none
Cc1ccc(NCC(=O)Nc2c(C)n(C)n(-c3ccccc3)c2=O)cc1S(=O)(=O)N(C)C	none
O=C(Nc1ccc(NC(=O)c2cccs2)cc1)c1ccc2c(c1)OCCO2	aSyn rescue inconclusive
Cc1ccc(Nc2ncccc2C(=O)NCc2cccs2)c(C)c1	TDP-43 yeast inh 11µM (no result: aSyn rescue)
CC(C)C(=O)OCCCN1CCC2(CCC(c3ccccc3)CC2)C1=O (stereo not drawn)	none (no result: Abeta yeast res, aSyn rescue, TDP-43 yeast inh)
Cc1ccccc1S(=O)(=O)NC(=O)C1(C)CCN1C(=O)c1ccccc1CCc1ccccc1 (stereo not drawn)	TDP-43 yeast inh 35µM, FUS suppressor inconclusive
COCCCN=C1NN=C(c2cc(C)n(Cc3ccccc3Cl)c2C)CS1	FUS suppressor inconclusive
Cc1ccc(S(=O)(=O)NCc2ccc3c(c2)OCO3)cc1C	TDP-43 yeast inh 18µM
O=C(NC(=S)Nc1ccccc1Br)C1CCCC1	Abeta yeast res inconclusive, TDP-43 yeast inh 16µM
O=C(c1ccccc1)N1CCN(c2ncnc3sc4c(c23)CCC4)CC1	TDP-43 yeast inh 22µM
O=C(NCc1ccccc1)c1ccc2oc(=O)n(Cc3ccccc3)c2c1	TDP-43 yeast inh 22µM (no result: aSyn rescue)
Cc1onc(-c2c(F)cccc2Cl)c1C(=O)c1ccc(F)cc1	TDP-43 yeast inh 12.6µM
S=C(N/N=C/c1ccc(Cl)cc1)N1CCOCC1	Abeta yeast res inconclusive, TDP-43 yeast inh inconclusive (no result: FUS suppressor)
Cc1c(C(=O)N2CCN(c3ccccc3)CC2)oc2c(F)cccc12	TDP-43 yeast inh 14.1µM
O=C(CSc1nc2ccccc2c(=O)[nH]1)Nc1ccc([N+](=O)[O-])cc1	none
Oc1ccc(C[C@H]2CN([C@@H](Cc3ccc(O)cc3)CN3CCC[C@@H]3CN3C(=S)NC[C@@H]3Cc3ccccc3)C(=S)N2CC2CCCCCC2)cc1	FUS suppressor inconclusive
CCN(C(=O)c1cc2c(=O)n3cccc(C)c3nc2s1)C1CCCCC1	TDP-43 yeast inh inconclusive
O=C(Nc1ccccc1Sc1ccccc1)c1cnn2c1NC(=C1CC1)C=C2C(F)(F)F	none (no result: Abeta yeast res, TDP-43 yeast inh, FUS suppressor)
CCCC(=O)N1CCC1(C)C(=O)Nc1ccc(-n2cccc2)cc1 (stereo not drawn)	TDP-43 yeast inh 20µM
